# A selection: hits, their analogues and other compounds. The true share with any hit is near 4.2%.
# SMARCA2 act = SMARCA2 (BRM) function activators, primary screen, cell-based, luminescence, high throughput; activation, % at 9.1 µM; MG213 cells, MMTV-luciferase reporter, dexamethasone, overnight; actives 1% (n = 370,000); in the data active means activation above about 7.8%;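 further: 0% = vehicle wells and 100% = reference activator wells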
# hcDAF12 agonist = H. contortus DAF-12 nuclear receptor activators, primary screen, cell-based, luminescence, HEK293, lit1-tk-luc reporter; actives 1.4% (n = 370,000); HEK293 hcDAF-12 lit1-tk-luc reporter; 0% DMSO, 100% Δ7-dafachronic acid; activation, % at 6.8 µM; AID 652067, 2013;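 active means activation above the mean of all tested compounds plus 3 SD, cut at about 5.5% in these data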;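 further: 100% = response to 3 µM Δ7-dafachronic acid high control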
# ssDAF-12 act = S. stercoralis DAF-12 nuclear receptor activators, primary screen, cell-based, luminescence, HEK293, GRIP1 co-expression, lit1-tk-luc | Nuclear hormone receptor DAF-12 (Strongyloides stercoralis) | activation, % at 6.8 µM | HEK293 ssDAF-12/GRIP1 lit1-tk-luc reporter; % of 3 µM dafachronic acid response | actives 1% (n = 370,000);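 active means activation above the mean over all tested compounds plus 3 SD, cut at about 0.9% in these data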;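 further: 0% = DMSO-only wells and 100% = 3 µM delta7-dafachronic acid wells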
# hgDAF-12 ag = H. glycines DAF-12 receptor agonists, primary screen, cell-based, luminescence, HEK293, GAL4 fusion, UAS-luciferase; actives 1.8% (n = 370,000); AID 687014, 2013; Nuclear hormone receptor DAF-12 (Heterodera glycines), GAL4 fusion; HEK293 GAL4-hgDAF12 UAS-luciferase reporter, agonist luminescence; normalized to butyrate control; activation, % at 6.8 µM;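 active means activation above a cutoff set at the mean of all screened compounds plus 3 SD, cut at about 10% in these data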;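 further: 0% = DMSO wells and 100% = sodium butyrate wells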
# DAX1 StAR inh = DAX1 (NR0B1) inhibitors on StAR promoter, primary screen, cell-based, luminescence, SF-1 (NR5A1), full-length DAX-1; inhibition, % at 6.8 µM; actives 1.1% (n = 370,000); HEK293T StAR-luciferase reporter, SF-1/DAX-1 repression relief;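 active means inhibition above the mean over all tested compounds plus 3 SD, cut at about 3.6% in these data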;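 further: 0% = DAX-1 cells with DMSO and 100% = cells lacking DAX-1 with DMSO; higher inhibition means more luminescence from relief of DAX-1 repression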
# LXR ag = LXR agonists, Gal4 luciferase reporter, confirmation, counter-screen for hcDAF-12 agonist project, cell-based, luminescence, HEK293, H. contortus campaign | shares compounds with hcDAF12 agonist | AID 743027, 2013 | activation, % at 6.8 µM | HEK293 Gal4-LXR tk-luc reporter, 24 h; normalized: DMSO 0%, positive control 100% | 3,400 tested, under 10 active;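 active means mean percent activation of the reporter above a cutoff set as the average over tested compounds plus their standard deviation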
# Target sequence (P55055 whole entry, looked up, the tested form may be a part): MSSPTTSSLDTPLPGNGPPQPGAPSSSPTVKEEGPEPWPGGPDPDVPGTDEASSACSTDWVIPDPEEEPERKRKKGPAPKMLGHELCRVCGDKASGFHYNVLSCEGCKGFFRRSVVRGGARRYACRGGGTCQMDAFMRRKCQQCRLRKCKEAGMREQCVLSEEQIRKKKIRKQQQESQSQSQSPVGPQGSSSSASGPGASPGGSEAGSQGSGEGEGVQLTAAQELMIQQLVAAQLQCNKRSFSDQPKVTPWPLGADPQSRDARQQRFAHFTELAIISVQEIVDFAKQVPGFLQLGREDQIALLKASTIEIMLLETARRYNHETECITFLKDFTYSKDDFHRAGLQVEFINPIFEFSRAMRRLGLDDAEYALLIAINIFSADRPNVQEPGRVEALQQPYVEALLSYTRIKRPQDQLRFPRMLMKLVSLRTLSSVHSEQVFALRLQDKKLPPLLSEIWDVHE
# hcDAF12 conf = H. contortus DAF-12 receptor agonists, confirmation, cell-based, luminescence, HEK293, lit1-tk-luc, triplicate. shares compounds with hcDAF12 agonist. HEK293 hcDAF-12 lit1-tk-luc reporter; % of Δ7-dafachronic acid response. activation, % at 6.8 µM. actives 61% (n = 3,400). AID 743032, 2013;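 active means mean activation across triplicate tests above the threshold derived from the earlier primary screen, cut at about 5.5% in these data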;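 further: 0% = DMSO only wells and 100% = 3 µM Δ7-dafachronic acid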
# hgDAF12 ag = H. glycines DAF-12 receptor agonists, confirmation, cell-based, luminescence, HEK293, GAL4-LBD fusion; activation, % at 6.8 µM; actives 80% (n = 3,300); HEK293 GAL4-hgDAF12 luciferase reporter, agonist mode; percent of butyrate response; shares compounds with hgDAF-12 ag;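 active means mean activation over triplicate wells above the hit cutoff derived from the earlier primary screen, cut at about 11% in these data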;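 further: 0% = DMSO low control and 100% = 2 mM sodium butyrate high control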
# LXR ag 2 = LXR agonists, Gal4 luciferase reporter, confirmation, counter-screen for hgDAF-12 agonist project, cell-based, luminescence, HEK293, H. glycines campaign | shares compounds with hgDAF-12 ag | 24 h | activation, % at 6.8 µM | 3,300 tested, under 10 active | AID 743051, 2013;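 active means mean activation of the triplicate above a set limit carried over from the primary screen, none filed active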
# The depositor's hits bear a star; nt = not tested or not shown.
SMILES,SMARCA2 act,hcDAF12 agonist,ssDAF-12 act,hgDAF-12 ag,DAX1 StAR inh,LXR ag,hcDAF12 conf,hgDAF12 ag,LXR ag 2
COC(=O)[C@@]12C[C@@H](CC(=O)NCc3ccc(C)o3)C(=O)N(Cc3ccc4c(c3)OCO4)C1=CCC(C)(C)C2,-2.8,-2.7,-1.5,-0.2,-0.1,nt,nt,nt,nt
CCOc1cc(CCNC(=O)c2cc3ccsc3n2C)ccc1OC,0.5,-0.3,-1.7,0.3,-1.0,nt,nt,nt,nt
Fc1ccc(-c2csc(Nc3ccccn3)n2)c(F)c1,0.2,15.2*,3.4*,13.6*,2.4,1.5,15.9*,20.0*,1.1
Cc1cccnc1Nc1nc(-c2ccc(F)cc2)cs1,6.4,10.1*,1.9*,17.6*,2.8,1.2,8.2*,15.7*,0.8
C=CCN(CC#Cc1ccccc1)CC1CC1,-3.5,-2.4,-0.8,0.7,-0.2,nt,nt,nt,nt
Cc1ccc(Nc2nc(CSc3nnc(-c4ccncc4)n3C)cs2)cc1,4.4,7.3*,0.4,15.9*,3.6,0.6,4.3,14.5*,0.5
CN(C)Cc1cn(-c2cccc(-c3noc4c3C(=O)N(CC(=O)N3CCOCC3)CC4)c2)nn1,-2.4,0.8,-1.1,-2.7,-0.5,nt,nt,nt,nt
COc1ccc(/C(=N/Nc2ncnc3ccccc23)C(=O)O)cc1,3.9,11.2*,1.8*,15.8*,1.9,0.5,7.5*,15.6*,0.5
Cc1cccc(CN2CCN(C3CN(Cc4cn(Cc5ccccc5)nn4)S(=O)(=O)C3)CC2)c1 (stereo unspecified),-5.8,0.3,-1.1,0.9,0.8,nt,nt,nt,nt
Cc1ccc(-c2csc(Nc3ccccn3)n2)cc1,1.0,8.2*,2.2*,16.4*,1.5,2.0,9.9*,18.7*,1.1
CCOC(=O)/C(=N\Nc1ncnc2ccccc12)c1ccc(OC)cc1,3.3,16.8*,2.4*,18.3*,2.5,1.6,11.5*,17.3*,1.0
Cc1cc(SCC(=O)c2ccc(Cl)cc2)nc(=O)[nH]1,3.5,6.8*,1.3*,15.4*,3.2,1.6,5.8*,14.9*,0.6
O=C(Nc1nccs1)c1csc2c1CCCC2,2.4,7.2*,0.0,14.0*,0.2,0.0,4.2,10.0,0.3
O=C(Nc1ccc2c(c1)CCC2)c1cccc(F)c1,6.3,8.0*,0.8,18.9*,4.4*,1.2,5.7*,13.9*,0.8
O=C(CC1CCCC1)N[C@H](C(=O)N1CCC[C@H]1C(=O)NCCc1ccccc1Cl)c1ccccc1,-1.9,1.4,-0.9,2.2,0.8,nt,nt,nt,nt
Oc1c(C=Nc2ccccc2)sc2ccccc12,2.8,3.5,0.2,8.7,1.4,nt,nt,nt,nt
Cc1cc(-c2csc(Nc3ccccn3)n2)ccc1F,-1.2,14.8*,1.7*,17.1*,1.9,1.8,12.4*,19.0*,1.1
COC(=O)[C@@]12CCCCC3=C1N(CCC3)C(=O)[C@H]2CC(=O)NCCCN1CCCC1=O,-2.6,-1.6,-1.5,-2.4,1.0,nt,nt,nt,nt
C/C(=N\Nc1ncc(Cl)cc1Cl)c1ccc(OC(F)F)cc1,2.7,6.6*,-0.9,20.1*,0.9,-0.1,-0.8,0.4,0.1

# Compound activity as filed in PubChem BioAssay.
